Tests used:
Conditions in all cases: concentration: 1 μM, replicates: in singlicate; n = 1
[1] = test system: T1, NDR1
T1 construct: gene STK38

[2] = test system: NDR2
[3] = test system: NEK10
[4] = test system: NEK11
[5] = test system: NEK1
[6] = test system: NEK2
[7] = test system: NEK3
[8] = test system: NEK4
[9] = test system: NEK5
[10] = test system: NEK6
[11] = test system: NEK7
[12] = test system: NEK9
[13] = test system: T2, NIK
T2 construct: gene MAP3K14

[14] = test system: T3, NIM1
T3 construct: gene MGC42105

[15] = test system: NLK
[16] = test system: T4, OSR1
T4 construct: gene OXSR1

[17] = test system: PAK1
[18] = test system: PAK2
[19] = test system: PAK3
[20] = test system: PAK4
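Also: KINOMEscan kinase panel screen.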

Compound | %Inh [1] | %Inh [2] | %Inh [3] | %Inh [4] | %Inh [5] | %Inh [6] | %Inh [7] | %Inh [8] | %Inh [9] | %Inh [10] | %Inh [11] | %Inh [12] | %Inh [13] | %Inh [14] | %Inh [15] | %Inh [16] | %Inh [17] | %Inh [18] | %Inh [19] | %Inh [20]
COc1ccccc1CNC(=O)c1cc(C(=O)c2ccccc2C)c[nH]1 [GSK364507] | 0% | 0% | 6% | 0% | 0% | 0% | 8% | 14% | 13% | 17% | 6% | 15% | 12% | 16% | 40% | 8% | 6% | 1% | 0% | 0%
COc1ccccc1-c1ccc2c(NC(=O)C3CC3)n[nH]c2n1 [SB-711239] | 8% | 0% | 11% | 33% | 0% | 22% | 0% | 6% | 0% | 4% | 6% | 5% | 0% | 19% | 15% | 64% | 5% | 0% | 7% | 12%
O=C(Nc1n[nH]c2nc(-c3nccs3)c(Br)cc12)C1CCCC1 [SB-742609] | 0% | 0% | 15% | 0% | 0% | 0% | 14% | 38% | 0% | 0% | 5% | 0% | 33% | 0% | 31% | 7% | 16% | 21% | 17% | 0%
Cc1ccccc1-n1cnc2c(N)ncnc21 [SKF-97510] | 0% | 20% | 0% | 0% | 11% | 0% | 0% | 0% | 9% | 0% | 12% | 0% | 0% | 0% | 15% | 0% | 15% | 11% | 25% | 0%
CS(=O)(=O)c1ccc(-c2c(-c3ncn[nH]3)sc(N3CCOCC3)c2C#N)cc1 | 18% | 0% | 36% | 0% | 4% | 0% | 40% | 0% | 7% | 31% | 0% | 0% | 0% | 21% | 0% | 0% | 2% | 10% | 6% | 5%
Nc1nc(-c2nccs2)c(-c2ccnc3ccccc23)s1 [GW693542] | 17% | 30% | 19% | 12% | 0% | 0% | 4% | 0% | 3% | 0% | 0% | 12% | 0% | 5% | 38% | 6% | 0% | 1% | 9% | 0%
COC(=O)c1c(-c2ccccc2)c2cc(C(=O)O)ccc2c(=O)n1Cc1ccccc1 | 2% | 0% | 9% | 0% | 22% | 0% | 31% | 0% | 0% | 0% | 0% | 0% | 0% | 0% | 0% | 0% | 14% | 22% | 0% | 0%
Cc1cc(N2Cc3ccccc3C2)nc(Nc2ccc(S(=O)(=O)N3CCOCC3)cc2)n1.Cl [GSK1669917] | 20% | 0% | 0% | 0% | 0% | 0% | 0% | 9% | 23% | 0% | 0% | 0% | 0% | 6% | 7% | 0% | 8% | 3% | 0% | 0%
O=C1NC(=O)C(N2CCc3ccccc32)=C1c1ccccc1Cl [SB-373598] | 12% | 0% | 18% | 0% | 0% | 1% | 7% | 15% | 9% | 0% | 0% | 13% | 0% | 16% | 2% | 63% | 10% | 10% | 100% | 0%
O=C(Nc1ccccc1)Nc1cccc(Oc2ccc3nccn3n2)c1 | 4% | 0% | 0% | 0% | 0% | 0% | 8% | 0% | 0% | 0% | 0% | 36% | 7% | 19% | 22% | 0% | 0% | 0% | 0% | 0%

From article PMC5540273 (PLoS ONE, 2017)
